KCNQ2 pot: potentiators of rat KCNQ2 potassium channel. Potassium voltage-gated channel subfamily KQT member 2 (Rattus norvegicus), O88943. CHO-K1 KCNQ2, FluxOR thallium flux fluorescence; active compounds read high. B-score at 10 µM. 310,000 tested, 0.54% active. AID 2239, 2010;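 active means fluorescence ratio B-score at least 3 SD of library B-scores, with initial fluorescence B-score within 3 of them, cut at about 5.3 in these data; same plate scores as AID 2156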;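 further: B-score of peak minus minimum over baseline fluorescence ratio after K+ and Tl+ stimulus; positive B-score means potentiation of KCNQ2 with more thallium influx and brighter signal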
Target sequence (O88943 whole entry, looked up): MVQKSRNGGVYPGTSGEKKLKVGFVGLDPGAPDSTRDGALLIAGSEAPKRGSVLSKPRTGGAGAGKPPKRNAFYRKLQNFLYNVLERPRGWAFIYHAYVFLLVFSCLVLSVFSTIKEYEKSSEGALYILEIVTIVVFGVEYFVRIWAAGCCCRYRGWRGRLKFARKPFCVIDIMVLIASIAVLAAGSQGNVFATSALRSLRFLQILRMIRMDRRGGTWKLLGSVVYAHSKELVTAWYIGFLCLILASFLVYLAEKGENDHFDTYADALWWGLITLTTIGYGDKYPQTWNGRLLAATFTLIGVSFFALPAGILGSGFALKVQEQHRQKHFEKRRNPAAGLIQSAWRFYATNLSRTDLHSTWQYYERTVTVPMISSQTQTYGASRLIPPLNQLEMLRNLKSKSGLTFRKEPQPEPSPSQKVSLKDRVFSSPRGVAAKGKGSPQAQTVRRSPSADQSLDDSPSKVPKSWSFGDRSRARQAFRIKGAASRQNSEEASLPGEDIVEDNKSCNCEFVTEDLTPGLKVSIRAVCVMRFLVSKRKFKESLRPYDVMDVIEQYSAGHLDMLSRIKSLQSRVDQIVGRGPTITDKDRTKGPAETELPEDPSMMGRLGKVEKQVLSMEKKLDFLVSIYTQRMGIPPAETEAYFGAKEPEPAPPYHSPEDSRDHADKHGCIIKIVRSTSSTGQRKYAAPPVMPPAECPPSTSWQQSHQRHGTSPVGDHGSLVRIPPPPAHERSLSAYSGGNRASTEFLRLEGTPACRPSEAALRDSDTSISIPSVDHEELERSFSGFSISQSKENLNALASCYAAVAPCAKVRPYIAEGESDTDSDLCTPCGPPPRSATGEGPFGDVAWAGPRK
KCNQ2 inh: rat KCNQ2 potassium channel inhibitors, primary screen, cell-based, CHO-K1, FluxOR thallium flux, B-score; Potassium voltage-gated channel subfamily KQT member 2 (Rattus norvegicus), O88943; 310,000 tested, 1.1% active; AID 2156, 2009; 20 min; active compounds read low; B-score at 10 µM;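 active means fluorescence ratio B-score at most minus 3 library SDs, with starting brightness B-score within 2 library SDs, cut at about -5.5 in these data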
KCNQ2 block conf: rat KCNQ2 potassium channel inhibitors, confirmation, cell-based, thallium flux | activity change, negative = inhibition, % at 10 µM | shares compounds with KCNQ2 inh | KCNQ2-expressing cells, inhibition; active compounds read low | 1,000 tested, 57% active;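 further: 0% = vehicle wells and values are ratio percent relative to vehicle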
KCNQ1 spec: human KCNQ1 channel inhibition, counter-screen for KCNQ2 inhibitor project, cell-based, FluxOR thallium flux. shares compounds with KCNQ2 inh. KCNQ1-expressing cells, FluxOR thallium flux fluorescence; active compounds read low. activity change, negative = inhibition, % at 10 µM. 1,000 tested, 15% active. AID 493026, 2011;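 active means activity change at least 3 SD of negative controls below their mean in both duplicate wells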;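 further: CHO cells stably transfected with KCNQ1 and depolarized by potassium stimulus; peak minus minimum fluorescence over baseline after thallium addition; 0% = vehicle negative control and -100% = blank without thallium stimulus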
CHO parental ctr: thallium flux change in parental CHO cells, counter-screen for KCNQ2 inhibitor project. 1,000 tested, 14% active. active compounds read low. shares compounds with KCNQ2 inh. activity change, % at 10 µM;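 further: 0% = vehicle negative controls with stimulus buffer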
KCNQ2 inh confirm: rat KCNQ2 channel inhibitors, confirmation, cell-based, automated patch clamp, single concentration; shares compounds with KCNQ2 inh; KCNQ2-expressing cells, automated patch clamp current; calls only at 10 µM; 550 tested, 49% active; AID 588531, 2011
Starred values were filed as active, the others as inactive; i = inactive; . = no result shown; + = active, no number. Compounds with a hit are over-represented: about 1.6% of the library has one in this group of screens. Unless noted, how the calls were made is not given here.

SMILES | KCNQ2 pot | KCNQ2 inh | KCNQ2 block conf | KCNQ1 spec | CHO parental ctr | others
COc1ccc(S(=O)(=O)Nc2cc3c4c(c2)C(C)C(=O)N4CCC3)cc1OC (stereo unspecified) | 0.7 | i | . | . | .
COc1ccc(C(=O)N2CCCC(Nc3ccc(C)c(C)c3)C2)c(OC)n1 (stereo unspecified) | . | i | . | . | .
CC1(C)CC(=O)C(C(c2ccc(F)cc2)C2C(=O)CC(C)(C)CC2=O)C(=O)C1 | . | i | . | . | .
CCN(Cc1cc(=O)n2ccsc2n1)Cc1nc2cc(OC)c(OC)cc2c(=O)[nH]1 | . | i | . | . | .
COc1cc(C(=O)Nc2cccc(C)c2C)c(Br)c(OC)c1OC | -7.98 | -7.98* | -24.5%* | i | i | KCNQ2 inh confirm=+
C#Cc1ccc([C@@H]2C=C(C(=O)OCC=C)O[C@H](OCc3ccc(CO)cc3)C2)cc1 | . | i | . | . | .
Cn1cccc1/C=C1\CC(C(C)(C)C)C/C(=C\c2cccn2C)C1=O (stereo unspecified) | -10.7 | -10.7* | -71.5%* | -74.0%* | -68.0%* | KCNQ2 inh confirm=i
COc1ccc2[nH]c3c(NCCC4=CCCCC4)ncnc3c2c1 | -9.09 | -9.09* | i | i | i
COc1ccc(-c2cc(C(=O)N3CCC3)c3ccccc3n2)cc1OC | 1.16 | i | . | . | .
O=[N+]([O-])c1cc(Cl)ccc1N1CCCCC1 | 0.75 | i | . | . | .
O=C(CSc1nc2ccccc2c(=O)n1NC(=O)c1ccccc1)c1ccccc1 | -11.7 | -11.7* | -15.5%* | i | i | KCNQ2 inh confirm=+
COc1cc2c(cc1OC)CN(CCC(=O)c1ccc(Br)cc1)CC2 | -9.58 | -9.58* | -45.0%* | -43.0%* | -35.5%* | KCNQ2 inh confirm=i
CC(C)Cc1cc(CNC(=O)C2CCC(=O)N(Cc3cccc(C(F)(F)F)c3)C2)on1 (stereo unspecified) | . | i | . | . | .
Cc1ccccc1-n1c(C)nnc1SCC(=O)NC1CCCc2ccccc21 (stereo unspecified) | -7.67 | -7.67* | i | i | i
CC(=O)c1cccc(NC(=O)Nc2ccc3c(c2)N(C)C(=O)CS3)c1 | -8.48 | -8.48* | -44.0%* | -34.5%* | -29.0%* | KCNQ2 inh confirm=i
Cc1ccc(C2c3[nH]c4ccccc4c3C[C@H]3C(=O)N(c4ccccc4C(=O)NCCCN4CCOCC4)C(=O)N23)cc1 (stereo partly specified) | . | i | . | . | .
CCc1ccc(-n2cccc2/C=C2/C(=N)N3C(=NC2=O)SN=C3S(C)(=O)=O)cc1 | -10.4 | -10.4* | -39.0%* | -41.0%* | -35.0%* | KCNQ2 inh confirm=i
O=C(c1ccccc1Cl)N(Cc1ccc(Br)cc1)N1C(=O)CCC1=O | . | i | . | . | .
Cc1ccnc(NC(=O)c2ccc(S(=O)(=O)N3CCCC3)cc2)c1 | . | i | . | . | .
COc1ccc(NC(=O)c2cc3c(Cl)nc4ccccc4c3s2)c(OC)c1 | 0.8 | i | . | . | .
CC(Oc1cccc(Cl)c1)C(=O)Nc1ccccc1N1CCCCC1 (stereo unspecified) | -7.09 | -7.09* | i | i | i
Fc1cccc(-c2cc3nc4c(c(NCc5ccco5)n3n2)CCCC4)c1 | . | i | . | . | .
CCCCCCCC(=O)NNC(=O)Cc1ccccc1 | 0.67 | i | . | . | .
CC1CCCCN1CCNC(=O)c1ccc2c(=O)n(Cc3ccc(Cl)cc3)c(=S)[nH]c2c1 (stereo unspecified) | . | i | . | . | .
O=C(NCc1ccc(Cl)cc1)c1cc(S(=O)(=O)N2CCCCC2)c[nH]1 | 0.47 | i | . | . | .
SMILES | KCNQ2 pot | KCNQ2 inh | KCNQ2 block conf | KCNQ1 spec | CHO parental ctr | others
COc1ccc(C(=O)NCCS(=O)(=O)N2CCc3ccccc3C2)cc1 | 0.46 | i | . | . | .
CC(c1ccco1)N(C(=O)c1cccc(S(=O)(=O)N(C)C)c1)c1ccccn1 (stereo unspecified) | 1.76 | i | . | . | .
O=C(OCC1OC(n2ncc(=O)[nH]c2=O)C(OC(=O)c2ccccc2)C1OC(=O)c1ccccc1)c1ccccc1 (stereo unspecified) | -11.1 | -11.1* | -22.5%* | i | i | KCNQ2 inh confirm=i
O=C(NCCCOc1cccc(CN2CCCCC2)c1)c1ccc(Cl)c(Cl)c1 | . | i | . | . | .
Cc1cccc2cc(C#N)c(SCC(=O)N3CC(=O)Nc4ccccc43)nc12 | 0.49 | i | . | . | .
CCC1(C)Cc2ccccc2-c2nc(NN)[nH]c(=O)c21 (stereo unspecified) | . | i | . | . | .
COc1ccccc1C(=O)NC(=O)COC(=O)c1cc[n+]([O-])cc1 | 1.18 | i | . | . | .
COc1ccc(NS(=O)(=O)c2ccc(C)c(C(=O)N3CC(C)OC(C)C3)c2)cc1 (stereo unspecified) | 3.91 | i | . | . | .
COc1ccc(/C=C/C(=O)NC(=S)NCc2ccccc2)cc1OC | 1.4 | i | . | . | .
CC(C)[C@H]1C(=O)Nc2ccccc2N1C(=O)N[C@@H](Cc1ccccc1)C(=O)N[C@H](C(=O)O)c1ccccc1 | 1.6 | i | . | . | .
COc1ccc(NC2=Nc3cccc4cccc2c34)cc1OC | . | i | . | . | .
C=CCn1c(SCc2c(C)noc2C)nc2cc(C(=O)O)ccc2c1=O | 0.07 | i | . | . | .
Cc1ccccc1OCc1nnc(SCC(=O)N2CCc3ccccc32)n1C | 2.02 | i | . | . | .
Cc1ccccc1NC(=O)c1c(-c2ccccc2)noc1C | -9.54 | -9.54* | i | i | i
CC(C)Oc1ccc(CNC(=O)CCC(=O)N2CCSc3ccccc32)cc1 | 1.15 | i | . | . | .
N#C/C(=C\c1ccccc1[N+](=O)[O-])C(=O)NC1CCCCC1 | -6.86 | -6.86* | -34.0%* | i | i | KCNQ2 inh confirm=+
COC(=O)CC1COc2ccccc2N1C(=O)c1ccc(C(C)(C)C)cc1 (stereo unspecified) | -6.81 | -6.81* | -29.0%* | i | i | KCNQ2 inh confirm=+
CCN(CC)C(=O)c1cc2c(=O)c3cc(Cl)ccc3oc2nc1C | -7.42 | -7.42* | -28.5%* | i | i | KCNQ2 inh confirm=+
COc1cc(CNCCO)cc(Cl)c1OCc1ccccc1Cl | . | i | . | . | .
Cc1cccc(C)c1OCc1nnc(SCC(=O)Nc2ccc(N3CCOCC3)cc2)o1 | 0.19 | i | . | . | .
COc1ccccc1CNC(=O)CSc1ccc(Br)cc1 | . | i | . | . | .
CCCn1c(=O)c(C(=O)NC(C)c2ccccc2)c(O)c2ccccc21 (stereo unspecified) | -11 | -11* | i | i | i
CCc1cc(/C(Cc2ccc3ccccc3n2)=N\O)c(O)cc1O | -12 | -12* | -35.0%* | -41.5%* | -27.0%* | KCNQ2 inh confirm=+
O=[N+]([O-])c1cc(-c2cnc3ccccc3n2)ccc1Oc1ccc(F)cc1 | -8.43 | -8.43* | -20.0%* | i | i | KCNQ2 inh confirm=i
CCC(=O)N1CCN(c2ccccc2NC(=O)COc2cccc(C)c2)CC1 | -10.4 | -10.4* | -28.0%* | i | i | KCNQ2 inh confirm=+
COCc1cc(C)nc(SCC(=O)Nc2ccccc2C)c1C#N | 0.69 | i | . | . | .
CSc1ncc(C(=O)Nc2cccc(C)c2C)c(C)n1 | 0.55 | i | . | . | .
CN1CCN(C(=O)c2cc(=O)c3cc(Cl)cc(Cl)c3o2)CC1 | 2.03 | i | . | . | .
CSCCC(NS(=O)(=O)c1ccc(C)cc1)C(=O)N1CCN(C(c2ccccc2)c2ccccc2)CC1 (stereo unspecified) | . | i | . | . | .
Cc1ccc2ncccc2c1NC(=S)NC(=O)c1ccccc1 | 0.49 | i | . | . | .

Bioassay records as filed in PubChem BioAssay.
